Experimental data published in article PMC5540273 (PLoS ONE, 2017).

Legend:
Settings in all cases: concentration: 1 μM, replicates: in singlicate; n = 1
PIK4CB = tested on: T1, PIK4CB
T1 construct: gene PI4KB

PIKFYVE = tested on: PIKFYVE
PIM1 = tested on: PIM1
PIM2 = tested on: PIM2
PIM3 = tested on: PIM3
PIP5K1A = tested on: PIP5K1A
PIP5K1C = tested on: PIP5K1C
PIP5K2B = tested on: PIP5K2B
PIP5K2C = tested on: T2, PIP5K2C
T2 construct: gene PIP4K2C

PKAC-alpha = tested on: T3, PKAC-alpha
T3 construct: gene PRKACA

PKAC-beta = tested on: T4, PKAC-beta
T4 construct: gene PRKACB

PKMYT1 = tested on: PKMYT1
PKN1 = tested on: PKN1
PKN2 = tested on: PKN2
PLK1 = tested on: PLK1
PLK2 = tested on: PLK2
PLK3 = tested on: PLK3
PLK4 = tested on: PLK4
PRKCD = tested on: PRKCD
PRKCE = tested on: PRKCE
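Also: KINOMEscan kinase panel screen.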

Row | Structure (SMILES) | %Inh (PIK4CB) [%] | %Inh (PIKFYVE) [%] | %Inh (PIM1) [%] | %Inh (PIM2) [%] | %Inh (PIM3) [%] | %Inh (PIP5K1A) [%] | %Inh (PIP5K1C) [%] | %Inh (PIP5K2B) [%] | %Inh (PIP5K2C) [%] | %Inh (PKAC-alpha) [%] | %Inh (PKAC-beta) [%] | %Inh (PKMYT1) [%] | %Inh (PKN1) [%] | %Inh (PKN2) [%] | %Inh (PLK1) [%] | %Inh (PLK2) [%] | %Inh (PLK3) [%] | %Inh (PLK4) [%] | %Inh (PRKCD) [%] | %Inh (PRKCE) [%]
1 | CNc1nc(-c2ccc3c(N)n[nH]c3c2)cc(N2C[C@@H](C(=O)NC3CCCCC3)OC[C@H]2C)n1 [GSK2375584] | 0 | 0 | 11 | 0 | 0 | 34 | 54 | 21 | 27 | 5 | 10 | 0 | 29 | 0 | 3 | 0 | 1 | 1 | 8 | 8
2 | COC(=O)c1cccc(NC(=O)NC2CCN(c3ccnc(Nc4ccc(F)cc4)n3)C2)c1 (centres unmarked) [GSK1379725] | 6 | 0 | 30 | 0 | 0 | 0 | 14 | 9 | 0 | 0 | 0 | 0 | 0 | 0 | 0 | 0 | 0 | 0 | 0 | 4
3 | Cc1c(Cn2c3ccccc3n3c(=O)cc(N4CCOCC4)nc23)cccc1C(F)(F)F [GSK2306394] | 90.3 | 0 | 6 | 0 | 0 | 0 | 8 | 20 | 0 | 0 | 0 | 0 | 100 | 0 | 0 | 0 | 0 | 0 | 0 | 0
4 | COc1ccc2cc(-c3nc(-c4ccccc4C(C)C)[nH]c3-c3ccncc3)ccc2c1 [SB-660566] | 0 | 0 | 15 | 0 | 0 | 18 | 0 | 38 | 0 | 0 | 3 | 7 | 24 | 0 | 0 | 0 | 0 | 4 | 0 | 0
5 | Nc1cccc(-c2ccc3c(N)n[nH]c3c2)n1 [GSK2192730] | 30 | 0 | 26 | 0 | 13 | 39 | 0 | 4 | 0 | 0 | 0 | 0 | 37 | 0 | 0 | 0 | 0 | 8 | 0 | 0
6 | Cc1cccc2c(-c3ccncn3)c(-c3ccc(F)cc3)nn12 [GW515532] | 0 | 22 | 20 | 0 | 0 | 4 | 31 | 0 | 0 | 7 | 15 | 5 | 23 | 0 | 0 | 0 | 0 | 0 | 5 | 0
7 | CCc1ccc(-c2ccc3c(c2)-c2n[nH]cc2S(=O)(=O)N3C)cc1 | 0 | 100 | 0 | 0 | 18 | 0 | 45 | 0 | 16 | 0 | 12 | 2 | 0 | 0 | 6 | 0 | 7 | 0 | 0 | 14
8 | COc1ccc(CSc2nnc(-c3ccc4ncsc4c3)o2)cc1C(F)(F)F | 0 | 0 | 1 | 0 | 10 | 0 | 11 | 17 | 11 | 0 | 1 | 22 | 0 | 0 | 0 | 4 | 0 | 2 | 13 | 0
9 | O=C(Nc1n[nH]c2nc(-c3cccs3)c(Br)cc12)C1CC1 [SB-735297] | 12 | 2 | 0 | 0 | 0 | 15 | 0 | 0 | 0 | 0 | 2 | 0 | 0 | 0 | 9 | 19 | 7 | 8 | 7 | 19
10 | Cn1cncc1C(=O)NC1CCN(c2ccnc(Nc3ccc(F)cc3)n2)C1 (centres unmarked) [GSK1379717] | 26 | 0 | 15 | 0 | 0 | 0 | 32 | 0 | 20 | 0 | 0 | 0 | 52 | 0 | 12 | 0 | 11 | 0 | 0 | 0
